Screening results (PubChem)
The list is not random: actives were taken first. Their share in the collection is about 7.3%.
ELG1 genotoxic: inducers of genotoxicity in HEK293T ELG1-luciferase cells; HEK293T ELG1-luciferase reporter, luminescence, 16 h; Potency, µM (doses to about 46 µM), inactives show top-dose activity change, positive = activation, most hits filed as activators; actives 1.3% (n = 330,000); AID 504466; also: % of control where 0% means no effect; nearly all actives have a fitted effect of over 60% in size
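Quantitative HTS format in 1536-well plates. HEK293T ELG1-luciferase reporter cells receive test compound and are incubated 16 hr at 37 °C, 5% CO2; ONE-Glo added, 30 min room temperature, then luminescence read.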
SMN2 splice enh: enhancers of SMN2 splice variant expression; Potency, µM (highest dose often 46.1 µM), for the others: at the top dose activity change, positive = activation, usual class: activators; actives 2.8% (n = 210,000); HEK293 SMN2-luciferase splicing reporter, luminescence, 30-36 h; AID 1458; also: % of control where 0% means no effect; nearly all actives have a fitted effect of over 55% in size
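HEK293 cells carry an SMN2 […]–luciferase reporter in which exon 7 inclusion puts luciferase in frame. Cells were plated 10-12 h before compound addition, then incubated 30-36 h at 37C. ONE-Glo luminescence was read; sodium butyrate at 4.5 mM final served as control.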
NPC1 prom act: activators of NPC1 promoter. Huh7 NPC1 promoter luciferase reporter, 24 h. Potency, µM (titrated, usually from 9.22 µM), without a hit: top-dose activation, hits mostly activators. actives 2.4% (n = 320,000); also: % of control where 0% means no effect; nearly all actives have a fitted effect of over 60% in size
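Luciferase expression driven by the NPC1 promoter was measured in stably transfected Huh7 cells after a 24 h compound incubation, using a luciferase reagent and a luminescence read.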
p53 reactivator: mutant p53 re-activation in reporter cells | H1299 p53-A138V BP100-luciferase reporter, luminescence, 24 h | Potency, µM (top dose mostly 92.2 µM), for inactives: at the highest dose activity change, positive = activation, usual class: activators | actives 0.063% (n = 320,000) | AID 504706; also: % of control where 0% means no effect; nearly all actives have a fitted effect of over 45% in size
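H1299 (p53-null), stable ts p53-A138V + BP100-Luc; 1000 cells/well, Opti-MEM/10% FBS; cpd 4 pt, 1:5; 24 h, 37 deg C, 5% CO2; detection reagent 10 min RT; luminescence.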
Rab9 prom act: activates the Rab9 promoter; Potency, µM (series often up to 9.22 µM), for the others: at the top dose activation, negative = inhibition, actives largely listed as activators; Huh7 Rab9 promoter-luciferase reporter, luminescence, 24 h; actives 2.8% (n = 320,000); AID 485297; also: % of control where 0% means no effect; nearly all actives have a fitted effect of over 60% in size
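Luciferase signal after 10 min detection reagent at ambient indicates Rab9 promoter upregulation; stably transfected Huh7 cells were treated 24 h with compound in DMSO at 37 °C, 5% CO2.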
FLuc counter: counter-screen for miR-21 project: firefly luciferase inhibitors or activators. P08659. Potency, µM (series often up to 57.5 µM), for inactives: at the top dose activity change, negative = inhibition, hits mostly inhibitors. actives 6.9% (n = 360,000). AID 588342. purified FLuc, Km substrates, luminescence inhibition;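 also: plate controls were vehicle for no effect and reference inhibitor for full effect; nearly all actives have a fitted effect of over 55% in size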
Target sequence (P08659 whole entry, looked up): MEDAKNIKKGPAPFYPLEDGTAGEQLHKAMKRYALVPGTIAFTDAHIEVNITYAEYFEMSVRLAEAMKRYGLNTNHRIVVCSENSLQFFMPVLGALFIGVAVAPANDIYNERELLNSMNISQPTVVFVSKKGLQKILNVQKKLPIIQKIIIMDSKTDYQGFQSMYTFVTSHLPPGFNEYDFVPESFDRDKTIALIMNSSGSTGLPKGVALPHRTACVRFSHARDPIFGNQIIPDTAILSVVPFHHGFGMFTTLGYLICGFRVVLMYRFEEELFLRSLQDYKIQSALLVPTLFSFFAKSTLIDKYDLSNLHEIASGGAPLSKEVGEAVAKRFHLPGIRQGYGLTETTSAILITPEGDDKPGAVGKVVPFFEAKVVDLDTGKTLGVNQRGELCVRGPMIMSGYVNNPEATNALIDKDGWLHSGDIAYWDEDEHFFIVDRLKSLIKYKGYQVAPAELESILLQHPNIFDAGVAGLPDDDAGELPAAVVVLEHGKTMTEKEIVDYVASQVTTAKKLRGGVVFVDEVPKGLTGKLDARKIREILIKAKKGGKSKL
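Purified P. pyralis luciferase, 10 nM final, with Km-level 10 uM D-luciferin and 10 uM ATP in 50 mM Tris acetate pH 7.5, 10 mM Mg acetate, 0.01% Tween-20, 0.05% BSA; 6-point qHTS titration about 60 µM downward; luminescence read.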
Starred values were filed as active, the others as inactive. Calls follow the shape of the dose curve; as a rule, active = well fitted curve in the direction sought with a large enough effect; inconclusive = small, poorly fitted or top-dose-only effect, or another doubt; inactive = no such curve, though single readings can be large; an effect the other way counts as inactive or inconclusive. Potency is read from the fitted curve at half-maximal effect.

`O=C(/C=C/c1ccccc1[N+](=O)[O-])NCc1ccc(Cl)cc1` gave ELG1 genotoxic -2.1%, SMN2 splice enh -9.5%, NPC1 prom act -1.8%, p53 reactivator -0.6%, Rab9 prom act -3.5% and FLuc counter -2.8%.
For CCN1C(=NCCCOC(C)C)N[C@@H](CCc2ccccc2)[C@H](C(=O)NCCCOC(C)C)[C@H]1C the results were ELG1 genotoxic -2.6%, NPC1 prom act -1.5%, p53 reactivator -0.5%, Rab9 prom act -7.4% and FLuc counter 0.6%.
Screening O=C(O)c1ccccc1OCc1ccccc1Br returned ELG1 genotoxic -4.3%, SMN2 splice enh 10.0%, NPC1 prom act -1.4%, p53 reactivator -4.0%, Rab9 prom act -0.7% and FLuc counter -14.1%.
Screening O=S(=O)(c1ccc(-c2csc(=Nc3ccc(OC(F)(F)Cl)cc3)n2CCCO)cc1)N1CCCC1 returned SMN2 splice enh -102.8% and FLuc counter 4.0%.
For Cc1ccc(NC(=O)CCOc2ccccc2)cc1 the results were ELG1 genotoxic inconclusive, NPC1 prom act inconclusive, p53 reactivator inconclusive, Rab9 prom act 3.55µM* and FLuc counter 13.5µM*.
`O=C(Nc1ccc(F)c(F)c1)c1ccccc1` gave ELG1 genotoxic 20.6µM*, NPC1 prom act inconclusive, p53 reactivator 23.3%, Rab9 prom act inconclusive and FLuc counter inconclusive.
Screening O=C(/C=C/c1ccccc1Cl)NCCc1ccccc1 returned ELG1 genotoxic 10.0%, SMN2 splice enh inconclusive, NPC1 prom act inconclusive, p53 reactivator inconclusive, Rab9 prom act inconclusive and FLuc counter 19µM*.
For Cc1ccc(NCc2cccn2-c2nnc(N3CCC(C(=O)NCc4ccc(F)cc4)CC3)s2)cc1 the results were SMN2 splice enh -53.5% and FLuc counter -11.4%.
Screening CCOC(=O)N/N=C/c1c[nH]c2ccccc12 returned ELG1 genotoxic 7.6%, SMN2 splice enh 4.1%, NPC1 prom act -2.4%, p53 reactivator 9.3%, Rab9 prom act 8.1% and FLuc counter inconclusive.
For O=C(Nc1cc(C(F)(F)F)ccc1N1CCOCC1)c1cn2ccccc2n1 the results were ELG1 genotoxic -1.8%, SMN2 splice enh 9.8%, NPC1 prom act 0.2%, p53 reactivator -3.6%, Rab9 prom act 6.1% and FLuc counter 7.9%.
For Cc1ccc(C)c(CN2CCCN(CC(=O)Nc3ccc(C)c(C)c3)S2(=O)=O)c1 the results were FLuc counter -12.5%.
For CC(C)c1ccc(C(=O)Nc2nnc(S(=O)(=O)N3CCOCC3)s2)cc1 the results were ELG1 genotoxic -1.6%, NPC1 prom act -4.5%, p53 reactivator 3.4%, Rab9 prom act 0.3% and FLuc counter 16.9µM*.
CSc1ccc(NC(=O)Nc2ccccc2C(N)=O)cc1 was read as ELG1 genotoxic inconclusive, NPC1 prom act inconclusive, p53 reactivator 10.7%, Rab9 prom act inconclusive and FLuc counter 1.07µM*.
`O=C(N/N=C/c1ccco1)Nc1ccccc1` gave ELG1 genotoxic inconclusive, NPC1 prom act 3.16µM*, p53 reactivator inconclusive, Rab9 prom act 3.98µM* and FLuc counter 19µM*.
O=C(N/N=C/c1sc(=O)n(-c2ccccc2)c1Cl)c1ccccc1 was read as ELG1 genotoxic 14.3%, SMN2 splice enh 7.08µM*, NPC1 prom act 1.58µM*, p53 reactivator inconclusive, Rab9 prom act 1.78µM* and FLuc counter 6.01µM*.
`CC(=O)OCc1cnc(C)c2oc(=O)c(C(=O)Nc3cccc(F)c3)cc12` gave FLuc counter -3.3%.
For CCCCN(C(=O)CSc1nnc(Nc2ccccc2)s1)c1c(N)n(CCC)c(=O)[nH]c1=O the results were ELG1 genotoxic 0.8%, NPC1 prom act -0.6%, p53 reactivator -0.2%, Rab9 prom act 2.3% and FLuc counter 15.1µM*.
O=C(CNc1ccc(F)cc1Cl)Nc1cccc(S(=O)(=O)N2CCCCC2)c1 was read as ELG1 genotoxic -4.0%, NPC1 prom act -4.8%, p53 reactivator inconclusive, Rab9 prom act -3.2% and FLuc counter 10.7µM*.
`Cc1cc2nc(-c3ccc(NC(=O)c4ccc(OCC(C)C)cc4)cc3)oc2cc1C` gave SMN2 splice enh 1.2% and FLuc counter -12.2%.
